High-throughput results: PubChem BioAssay, National Center for Advancing Translational Sciences (NCATS)
NPSR antag: qHTS Assay for Antagonists of the Neuropeptide S Receptor: cAMP Signal Transduction. 220,000 tested, 1% active. Q6W5P4. AID 1461, 2008. Potency, µM (doses to about 38.3 µM), without a hit: at the highest dose activity change, negative = inhibition, usual class: inhibitors. CHO-NPSR cells, cAMP TR-FRET, antagonist mode; further: potency means the concentration at half of the fitted maximal effect; on the % scale 0 is the no-effect control and ±100 the full control effect; nearly all actives have a fitted effect of over 50% in size
Target sequence (Q6W5P4 whole entry, looked up): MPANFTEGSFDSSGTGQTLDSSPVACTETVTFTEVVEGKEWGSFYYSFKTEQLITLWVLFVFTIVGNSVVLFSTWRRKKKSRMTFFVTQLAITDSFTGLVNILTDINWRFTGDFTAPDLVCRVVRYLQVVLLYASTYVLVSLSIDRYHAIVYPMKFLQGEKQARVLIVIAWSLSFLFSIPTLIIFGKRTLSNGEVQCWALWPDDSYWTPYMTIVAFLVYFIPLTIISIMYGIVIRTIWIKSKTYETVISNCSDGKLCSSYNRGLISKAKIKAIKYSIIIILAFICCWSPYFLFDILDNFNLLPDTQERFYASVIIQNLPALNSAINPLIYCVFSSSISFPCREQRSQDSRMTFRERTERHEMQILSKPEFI
HTT ATP protect: qHTS Multiplex Assay to Identify Dual Action Probes in a Cell Model of Huntington: Cytoprotection (ATP); 230,000 tested, 0.14% active; AID 1471, 2008; Potency, µM (highest dose often 56.4 µM), without a hit: cytoprotection (ATP increase), most hits filed as activators; PC12 HTT-Q103 induced, cytoprotection, ATP luminescence, 40 h; further: potency means the concentration at half of the fitted maximal effect; % of control where 0% means no effect; nearly all actives have a fitted effect of over 45% in size
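Huntington model: PC12 line, ecdysone-inducible HTTQ103 exon1–GFP, tebufenozide 100 nM. Test articles in a dose series. Endpoint luminescence from cellular ATP.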
IMPase cell inh: qHTS Assay for Identifying the Cell-Membrane Permeable IMPase Inhibitors; CHO-M1 cells, IP1 accumulation, HTRF TR-FRET ratio; inhibition (IP1 accumulation), % at 46.1 µM; 120,000 tested, under 10 active; AID 901, 2007; active means well fitted curve in the direction sought with a large enough effect in the signal ratio, not every such curve was filed as active; inconclusive means small, poorly fitted or top-dose-only effect, or a change in a side signal; inactive means no such curve, though single readings can be large or run the other way; the % refers to the signal ratio;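 further: cells stimulated with carbachol in lithium chloride buffer; plate controls were DMSO basal wells for no effect and reference inhibitor wells for full effect; higher means more IMPase inhibition seen as more IP1 and lower FRET ratio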
Target sequence (P97697 whole entry, looked up): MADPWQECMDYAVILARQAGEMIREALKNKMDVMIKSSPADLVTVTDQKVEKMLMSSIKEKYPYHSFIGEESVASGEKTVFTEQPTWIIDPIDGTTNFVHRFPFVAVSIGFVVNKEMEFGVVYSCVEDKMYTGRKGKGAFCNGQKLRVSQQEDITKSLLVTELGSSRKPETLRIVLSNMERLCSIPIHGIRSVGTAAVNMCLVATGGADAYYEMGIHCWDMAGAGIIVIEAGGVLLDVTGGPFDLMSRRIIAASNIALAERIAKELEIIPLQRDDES
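Elevated IP1 in lysates lowers TR-FRET signal (665/620 ratio and 620 channel reported). Cells were CHO-M1, given carbachol (50 uM as added) plus 50mM LiCl, pH 7.4, 30 min, 37C; compounds titrated up to 46 uM; AC50 by Hill equation.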
PNC assembly inh: High Content Assay for Compounds that inhibit the Assembly of the Perinucleolar Compartment | PC3M PTB-GFP, PNC prevalence imaging, 16 h; hits give low values | 140,000 tested, 3.1% active | activity change (PNC), negative = inhibition, % at 10 µM | AID 2417, 2010;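 active means readout at or below -70, meaning at least 70% loss of cells showing the perinucleolar compartment, a nuclear body marking cancer cells; inconclusive means readout between -30 and a set limit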;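 further: plate controls were DMSO wells for no effect and camptothecin positive control wells for full effect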
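Read-out is percentage of cells bearing a perinucleolar compartment, from automated 20x imaging of fixed, Hoechst-stained PC3M PTB-GFP cells. Cells were seeded 4 h, then exposed 16 h to compound (23 nl of library stock) in duplicate plates.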
HTT aggregate: qHTS Multiplex Assay to Identify Dual Action Probes in a Cell Model of Huntington: Aggregate Formation (GFP); PC12 HttQ103-GFP aggregates, Acumen cytometry, 40 h; Potency, µM (highest dose often 46.1 µM), inactives show at the highest dose activity change, negative = inhibition, actives largely listed as inhibitors; 220,000 tested, 1.1% active; AID 1688, 2009; further: potency means the concentration at half of the fitted maximal effect; on the % scale 0 is the no-effect control and ±100 the full control effect; nearly all actives have a fitted effect of over 60% in size
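Aggregate formation scored by laser-scanning cytometer (488 excitation, 500–530 emission) in lysed PC12 cells expressing Q103-GFP after 100 nM tebufenozide induction; library tested in dose series, with ATPLite reagent added in the multiplex.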
ALOX12 inhib: qHTS Assay for Inhibitors of 12-hLO (12-human lipoxygenase); 150,000 tested, 0.12% active; Potency, µM (doses to about 57.1 µM), for the others: at the top dose activity change, negative = inhibition, usual class: inhibitors; purified 12-hLO, xylenol orange hydroperoxide absorbance; further: potency means the concentration at half of the fitted maximal effect; on the % scale 0 is the no-effect control and ±100 the full control effect; nearly all actives have a fitted effect of over 55% in size
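Xylenol orange chromogenic assay: hydroperoxide from 12hLO oxidises Fe(II), giving red-shifted Fe(III)-XO absorbance. Conditions: 150 nM enzyme, 40 uM arachidonic acid, 25 mM Hepes pH 7.0, 0.01% Triton X-100, 30 min, room temperature.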
An asterisk follows results filed as active; ? = inconclusive; nt = no result shown; [ ] = dose if it differs, or a comment. In the library only some 3.3% were active in any assay of this set; here they are far more common. Unless noted, the call rests on the fitted dose curve; in most records, active means well fitted curve in the direction sought with a large enough effect; inconclusive means small, poorly fitted or top-dose-only effect, or another doubt; inactive means no such curve, though single readings can be large; an effect the other way counts as inactive or inconclusive.

SMILES	NPSR antag	HTT ATP protect	IMPase cell inh	PNC assembly inh	HTT aggregate	ALOX12 inhib
CC(C)OC(=O)CSc1nnc(-c2cnccn2)n1C	-10%[46.1 µM]	-4%[1.9 µM]	-10	-91*	-11%	-4%
O=C1CC(Nc2ccccc2)C(=O)N1c1ccc(N2CCOCC2)cc1 (stereo not drawn)	-9%[46.1 µM]	6%	1	-104*	11%	5%
C=CCN1CCN(C(CC(C)C)c2nnnn2CCOC)CC1 (stereo not drawn)	0%[46.1 µM]	0%	1	?	6%	-6%
Cc1nc2ccccc2nc1OCc1ccc([N+](=O)[O-])cc1	-1%	-6%	nt	nt	13%	nt
CCOc1ccc(OCC(=O)Nc2ccc(S(=O)(=O)Nc3cc(C)on3)cc2)cc1	nt	nt	11	nt	nt	nt
Cc1cc(C)nc(SCc2cc(=O)c(OC(=O)c3ccc(S(=O)(=O)N(C)C)cc3)co2)n1	-12%[46.1 µM]	5%[10 µM]	-5	?	2%	2%
O=C(C1CCCO1)N1N=C(c2ccc(Br)cc2)CC1c1ccco1 (stereo not drawn)	-3%	11%[0.074 µM]	nt	-89*	11%	-3%
CCCC(=O)N1c2ccccc2C(=C2SC(C(=O)OC)=C(C(=O)OC)S2)C(=S)C1(C)C	-55%	19%[10 µM]	-1	23	-11%	5%
Cc1cc(=O)[nH]c2ccc(Cl)cc12	-4%[46.1 µM]	-1%	-5	-29	9%	0%
O=C(c1csnn1)N1CCC2(CCCN(c3ncccn3)C2)CC1	nt	6%	nt	nt	nt	3%
N#CC1=C(N)C(C#N)(C#N)[C@H](c2ccncc2)[C@H]2CC3(CC=C12)OCCO3	-11%[46.1 µM]	-17%	12	-98*	-5%	-2%
NC(=O)c1nn(-c2cccc(Cl)c2)c(=O)cc1O	-6%[46.1 µM]	12%	4	-100*	16%	9%
COc1cccc(OC)c1Nc1nc(C)nc2c1nnn2Cc1ccccc1Cl	21%	16%[10 µM]	nt	nt	16%[9.22 µM]	nt
N[C@H](CS)C(=O)O	nt	-2%	nt	nt	nt	nt
O=C(Nc1ccccc1)c1sc2cc(C(F)(F)F)cnc2c1-c1cccs1	10µM*	-2%	8	-10	-9%	-2%
COc1ccc(-c2nn(-c3ccccc3)cc2/C=N/NC(N)=S)cc1OC	-38%	nt	nt	-112*	19%	?
c1cn(CCCNc2ncnc3nc[nH]c23)cn1	2%[46.1 µM]	5%[10 µM]	-2	-112*	-11%	-2%
CCN(CC)S(=O)(=O)c1ccc(F)c(C(=O)NCCCN2CCOCC2)c1	-4%[46.1 µM]	-3%[0.074 µM]	4	-117*	3%	-3%
Cc1cc(C)c(C#N)c(Nc2ccccc2)n1	11%[46.1 µM]	32%[10 µM]	3	-29	-10%	-3%
COC(=O)c1cc(CNC(=O)c2cccc(Cl)c2)ccc1OC	5%	10%[10 µM]	-5	-89*	-13%	2%
C[C@@]1(C(NS(=O)(=O)c2cccc3cccnc23)c2ccc(-c3ccccc3)cc2)C[C@H]1C1CCCCC1 (stereo partly drawn)	nt	9%	nt	nt	nt	0%
CC(=O)Nc1nc2ccccc2n1CCOc1ccccc1	-9%[46.1 µM]	-3%	8	0	-20%	-3%
O=C(O)C=Cc1ccc(Cn2ccnc2)cc1	nt	-21%	0	nt	nt	-4%
Cc1ccc2c(c1C)NC(=O)CC2c1ccc(Cl)cc1Cl (stereo not drawn)	nt	nt	-1	nt	nt	nt
c1cncc(-c2nc(N3CCOCC3)c3ccccc3n2)c1	-11%[46.1 µM]	-7%	0	-10	0.89µM*	-4%
SMILES	NPSR antag	HTT ATP protect	IMPase cell inh	PNC assembly inh	HTT aggregate	ALOX12 inhib
O=C(c1ccc(F)cc1)N1CCN(c2ccc([N+](=O)[O-])cc2-n2cccc2)CC1	10µM*	-25%[10 µM]	nt	nt	?	nt
COc1cccc(/C=N/Nc2snc(SC)c2C#N)c1O	-27%	nt	nt	0	11µM*	-16%
O=C(NC(=S)N1CCN(c2ccc(Cl)cc2[N+](=O)[O-])CC1)c1cccs1	-41%	4%[10 µM]	-10	-112*	-5%	-26%
C#C[C@]1(O)CC[C@H]2[C@H]3[C@H](CC[C@@]21C)C1=C(CC(=O)CC1)C[C@@H]3C	nt	-11%	nt	nt	8%	nt
CC(C)(C)OC(=O)NCc1nc(N)n[nH]1	-12%[46.1 µM]	6%[10 µM]	-6	-100*	-8%	4%
CCOc1ccc(-n2nc3cc(C)c(NC(=O)c4cc(OCC)c(OCC)c(OCC)c4)cc3n2)cc1	nt	nt	-1	nt	nt	nt
COc1ccc(N=Cc2sc(O)c3ccccc23)cc1	13µM*	-50%[10 µM]	5[1.84 µM]	?	-2%	?
CCCCn1cc(C(=O)c2cc(Br)ccc2O)cc(C#N)c1=O	-16%[46.1 µM]	-54%	6	46	16µM*	-6%
CCOc1ccc(N(CC(=O)Nc2cccc(Cl)c2)S(=O)(=O)c2c(C)noc2C)cc1	-22%[46.1 µM]	3%	11	?	22µM*	-3%
COc1ccc(C2=C(Nc3ccc(Br)c(C)c3)c3ccccc3C2=O)cc1	nt	nt	12	nt	nt	nt
CCc1nc2cc(Cl)c(Cl)cc2[nH]1	13%[46.1 µM]	-1%[0.074 µM]	7	?	11µM*	-3%
Cc1ccc2cccnc2c1	nt	6.3µM*	nt	nt	nt	1%
CCOC(=O)/C=C/CCCC=O	nt	-35%	nt	nt	nt	nt
